# Test results as given in PubChem BioAssay (NCATS).
# Results filed as inconclusive are left out. A call without a number means that no potency is given here. A number with no mark means an inactive call. The source made the active and inactive calls. The call rests on the fitted dose curve; in most records, active means well fitted curve in the direction sought with a large enough effect; inconclusive means small, poorly fitted or top-dose-only effect, or another doubt; inactive means no such curve, though single readings can be large; an effect the other way counts as inactive or inconclusive.
# Legend:
# [1] = qHTS of pediatric cancer cell lines to identify multiple opportunities for drug repurposing: Primary screen for U-2 OS cells (AID 1347096); further: nearly all actives have a fitted effect of over 50% in size; further: potency means the concentration at half of the fitted maximal effect
# How it was run: (§1)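 Cells (500-1,000/well) in growth media were settled 5 h at 37 degrees C, then given compounds for 48 h. Viability was read as CellTiter-Glo luminescence. Primary runs used MIPE at 11 points (0.78 nM-46 µM) and NPC at 8 points (0.59 nM-46 µM); follow-ups used 11 points.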
# [2] = qHTS of pediatric cancer cell lines to identify multiple opportunities for drug repurposing: Primary screen for NB1643 cells (AID 1347099); further: nearly all actives have a fitted effect of over 50% in size; further: potency means the concentration at half of the fitted maximal effect
# How it was run: (§2)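 500-1,000 cells/well; 5 h pre-incubation 37 °C/5% CO2; compound pinned; 48 h; CellTiter-Glo, 15 min RT; luminescence. MIPE 11-pt from 0.78 nM, NPC 8-pt from 0.59 nM final. Bortezomib 2.3 µM final as positive control.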
# [3] = qHTS of pediatric cancer cell lines to identify multiple opportunities for drug repurposing: Primary screen for LAN-5 cells (AID 1347100)
# How it was run: as §1
# [4] = qHTS of pediatric cancer cell lines to identify multiple opportunities for drug repurposing: Primary screen for Rh18 cells (AID 1347102); further: nearly all actives have a fitted effect of over 65% in size; further: potency means the concentration at half of the fitted maximal effect
# How it was run: as §1
# [5] = qHTS of pediatric cancer cell lines to identify multiple opportunities for drug repurposing: Primary screen for RD cells (AID 1347104); further: nearly all actives have a fitted effect of over 55% in size; further: potency means the concentration at half of the fitted maximal effect
# How it was run: as §2
# [6] = qHTS of pediatric cancer cell lines to identify multiple opportunities for drug repurposing: Primary screen for MG 63 (6-TG R) cells (AID 1347105); further: nearly all actives have a fitted effect of over 50% in size; further: potency means the concentration at half of the fitted maximal effect
# How it was run: as §2
# [7] = qHTS of pediatric cancer cell lines to identify multiple opportunities for drug repurposing: Primary screen for control Hh wild type fibroblast cells (AID 1347106);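 further: series mostly up to about 46 µM; a drop in luminescence marks cytotoxicity and a rise apparent proliferation; nearly all actives have a fitted effect of over 55% in size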
# How it was run: as §1
# [8] = qHTS of pediatric cancer cell lines to identify multiple opportunities for drug repurposing: Primary screen for Rh30 cells (AID 1347107); further: series mostly up to about 46 µM; nearly all actives have a fitted effect of over 75% in size
# How it was run: as §1
# [9] = qHTS of pediatric cancer cell lines to identify multiple opportunities for drug repurposing: Primary screen for Rh41 cells (AID 1347108);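 further: series mostly up to about 46 µM; luminescence drop marks cytotoxic hits; nearly all actives have a fitted effect of over 70% in size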
# How it was run: as §2
# [10] = qHTS of pediatric cancer cell lines to identify multiple opportunities for drug repurposing: Primary screen for SK-N-SH cells (AID 1347098); further: nearly all actives have a fitted effect of over 65% in size; further: potency means the concentration at half of the fitted maximal effect
# How it was run: (§3)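 Cells (500-1,000/well) rested 5 h, then received compounds for 48 h; metabolically active cells were measured by CellTiter-Glo luminescence. Final concentrations spanned up to 46 µM (MIPE, 11-point) or 0.59 nM-46 µM (NPC, 8-point) in primary screens, 11-point in follow-ups.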
# [11] = qHTS of pediatric cancer cell lines to identify multiple opportunities for drug repurposing: Primary screen for OHS-50 cells (AID 1347103); further: nearly all actives have a fitted effect of over 40% in size; further: potency means the concentration at half of the fitted maximal effect
# How it was run: as §3
# [12] = qHTS of pediatric cancer cell lines to identify multiple opportunities for drug repurposing: Primary screen for Saos-2 cells (AID 1347097); further: nearly all actives have a fitted effect of over 40% in size; further: potency means the concentration at half of the fitted maximal effect
# How it was run: as §2
# [13] = qHTS of pediatric cancer cell lines to identify multiple opportunities for drug repurposing: Confirmatory screen for NB1643 cells (AID 1347109); further: nearly all actives have a fitted effect of over 45% in size
# How it was run: as §1
# [14] = qHTS of pediatric cancer cell lines to identify multiple opportunities for drug repurposing: Confirmatory screen for A673 cells (AID 1347110);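 further: cells exposed to compound for 48 h before the viability read; nearly all actives have a fitted effect of over 65% in size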; further: potency means the concentration at half of the fitted maximal effect
# How it was run: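 Concentration-response curves came straight from titrations: 11 points (0.78 nM to 46 µM) for MIPE and several concentrations (0.59 nM to 46 µM) for NPC in primary, 11 points in follow-up. Readout: ATP luminescence at 48 h.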
# [15] = qHTS of pediatric cancer cell lines to identify multiple opportunities for drug repurposing: Confirmatory screen for SK-N-MC cells (AID 1347111);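 further: cells exposed to compound for 48 h before the readout; nearly all actives have a fitted effect of over 70% in size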; further: potency means the concentration at half of the fitted maximal effect
# How it was run: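 Metabolically active cells were quantified by ATP-dependent luminescence (CellTiter-Glo, 15 min at room temperature) following 48 h treatment. Cells had been plated at 500-1,000 per well and settled for 5 h beforehand.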
# [16] = qHTS of pediatric cancer cell lines to identify multiple opportunities for drug repurposing: Confirmatory screen for BT-12 cells (AID 1347112); further: nearly all actives have a fitted effect of over 55% in size
# How it was run: as §1
# [17] = qHTS of pediatric cancer cell lines to identify multiple opportunities for drug repurposing: Confirmatory screen for LAN-5 cells (AID 1347113); further: nearly all actives have a fitted effect of over 65% in size
# How it was run: as §1
# [18] = qHTS of pediatric cancer cell lines to identify multiple opportunities for drug repurposing: Primary screen for NB-EBc1 cells (AID 1347095)
# How it was run: as §2
# [19] = qHTS of pediatric cancer cell lines to identify multiple opportunities for drug repurposing: Primary screen for BT-37 cells (AID 1347094); further: potency means the concentration at half of the fitted maximal effect
# How it was run: as §2
# [20] = qHTS of pediatric cancer cell lines to identify multiple opportunities for drug repurposing: Primary screen for BT-12 cells (AID 1347101); further: nearly all actives have a fitted effect of over 25% in size; further: potency means the concentration at half of the fitted maximal effect
# How it was run: as §3
smiles,measurement,setting,value
CCN(CC)CCOC(=O)C1(C2CCCCC2)CCCCC1,Potency,[1],inactive
same,Potency,[2],inactive
same,Potency,[3],inactive
same,Potency,[4],inactive
same,Potency,[5],inactive
same,Potency,[6],inactive
same,outcome,[7],inactive
same,outcome,[8],inactive
same,Potency,[9],inactive
CN(C)CCCN1c2ccccc2Sc2ccc(Cl)cc21,Potency,[1],inactive
same,Potency,[10],6.12 µM (active)
same,Potency,[11],27.6 µM (active)
same,outcome,[7],inactive
same,outcome,[8],inactive
CC(=O)O[C@@]12CO[C@@H]1C[C@H](O)[C@@]1(C)C(=O)[C@H](O)C3=C(C)[C@@H](OC(=O)[C@H](O)[C@@H](NC(=O)OC(C)(C)C)c4ccccc4)C[C@@](O)([C@@H](OC(=O)c4ccccc4)[C@H]21)C3(C)C,Potency,[1],inactive
same,Potency,[4],inactive
same,Potency,[11],0.0031 µM (active)
same,outcome,[7],inactive
same,outcome,[8],inactive
Cc1ccc2nc(N)[nH]c(=O)c2c1Sc1ccncc1,Potency,[1],inactive
same,Potency,[12],13.3 µM (active)
same,Potency,[10],inactive
same,Potency,[2],inactive
same,Potency,[4],inactive
same,outcome,[7],inactive
same,Potency,[13],inactive
same,Potency,[14],0.465 µM (active)
same,Potency,[15],2.08 µM (active)
same,Potency,[16],inactive
same,Potency,[17],inactive
CSc1ccc2c(c1)C(N1CCN(C)CC1)Cc1ccccc1S2 (stereo not drawn),Potency,[18],inactive
same,Potency,[1],inactive
same,Potency,[10],27.3 µM (active)
same,Potency,[2],inactive
same,Potency,[11],27.6 µM (active)
same,outcome,[7],inactive
same,outcome,[8],inactive
same,Potency,[9],inactive
CC1=C(CC(=O)O)c2cc(F)ccc2/C1=C\c1ccc(S(C)(=O)=O)cc1,Potency,[19],inactive
same,Potency,[18],inactive
same,Potency,[1],inactive
same,Potency,[2],inactive
same,Potency,[3],inactive
same,Potency,[20],inactive
same,Potency,[4],inactive
same,Potency,[11],inactive
same,Potency,[5],inactive
same,Potency,[6],inactive
same,outcome,[7],inactive
same,outcome,[8],inactive
same,Potency,[9],inactive
CC(C)c1c(C(=O)Nc2ccccc2)c(-c2ccccc2)c(-c2ccc(F)cc2)n1CC[C@@H](O)C[C@@H](O)CC(=O)O,Potency,[19],24.6 µM (active)
same,Potency,[1],21.1 µM (active)
same,Potency,[12],0.841 µM (active)
same,Potency,[10],12.2 µM (active)
same,Potency,[3],inactive
same,Potency,[20],1.23 µM (active)
same,Potency,[11],15.5 µM (active)
same,Potency,[5],inactive
same,Potency,[6],6.68 µM (active)
CSc1ccc2c(c1)N(CCC1CCCCN1C)c1ccccc1S2 (stereo not drawn),Potency,[19],24.6 µM (active)
same,Potency,[18],inactive
same,Potency,[12],23.7 µM (active)
same,Potency,[20],24.6 µM (active)
same,Potency,[4],16.8 µM (active)
same,Potency,[11],17.4 µM (active)
same,Potency,[5],26.6 µM (active)
same,outcome,[7],inactive
COC(=O)C1=C(C)NC(C)=C(C(=O)OC)C1c1ccccc1[N+](=O)[O-],Potency,[19],inactive
same,Potency,[1],inactive
same,Potency,[12],inactive
same,Potency,[10],21.7 µM (active)
same,Potency,[2],inactive
same,Potency,[3],inactive
same,Potency,[20],inactive
same,Potency,[4],inactive
same,Potency,[6],inactive
same,outcome,[7],inactive
same,outcome,[8],inactive
same,Potency,[9],inactive
Cc1cc(C(C#N)c2ccc(Cl)cc2)c(Cl)cc1NC(=O)c1cc(I)cc(I)c1O (stereo not drawn),Potency,[12],26.6 µM (active)
same,outcome,[7],inactive
same,Potency,[9],inactive
CCCCN(CCCC)CC(O)c1cc(Cl)cc2c1-c1ccc(Cl)cc1/C2=C/c1ccc(Cl)cc1 (stereo not drawn),Potency,[18],inactive
same,Potency,[1],inactive
same,Potency,[10],inactive
same,Potency,[2],inactive
same,Potency,[6],inactive
same,outcome,[7],inactive
same,outcome,[8],inactive
same,Potency,[9],inactive
CC(CN1c2ccccc2Sc2ccccc21)N(C)C (stereo not drawn),Potency,[19],inactive
same,Potency,[18],inactive
same,Potency,[1],inactive
same,Potency,[2],inactive
same,Potency,[3],inactive
same,Potency,[6],inactive
same,outcome,[7],inactive
same,outcome,[8],inactive
O=C1N=C(O)CN1/N=C/c1ccc(-c2ccc([N+](=O)[O-])cc2)o1,Potency,[19],inactive
same,Potency,[1],inactive
same,Potency,[12],inactive
same,Potency,[10],inactive
same,Potency,[2],inactive
same,Potency,[20],inactive
same,Potency,[4],inactive
same,Potency,[11],inactive
same,Potency,[5],inactive
same,Potency,[6],inactive
same,outcome,[7],inactive
same,outcome,[8],inactive
same,Potency,[9],inactive
same,Potency,[13],inactive
same,Potency,[14],inactive
same,Potency,[15],inactive
same,Potency,[16],inactive
same,Potency,[17],inactive
COc1ccc2cc1Oc1ccc(cc1)C[C@H]1c3c(cc4c(c3Oc3cc5c(cc3OC)CCN(C)[C@@H]5C2)OCO4)CCN1C,Potency,[19],17.4 µM (active)
same,Potency,[10],12.2 µM (active)
same,Potency,[2],inactive
same,Potency,[20],24.6 µM (active)
same,Potency,[11],15.5 µM (active)
same,Potency,[5],23.7 µM (active)
same,outcome,[8],inactive
CNCCCC1c2ccccc2C=Cc2ccccc21,Potency,[18],inactive
same,Potency,[2],inactive
same,Potency,[11],21.9 µM (active)
same,Potency,[5],26.6 µM (active)
same,outcome,[7],inactive
same,outcome,[8],inactive
same,Potency,[9],inactive
CNCCC(Oc1ccc(C(F)(F)F)cc1)c1ccccc1 (stereo not drawn),Potency,[18],inactive
same,Potency,[1],inactive
same,Potency,[3],inactive
same,Potency,[11],27.6 µM (active)
same,Potency,[6],16.8 µM (active)
same,outcome,[7],inactive
same,outcome,[8],inactive
[Cl][In]([Cl])[Cl],Potency,[18],inactive
same,Potency,[1],inactive
same,Potency,[12],8.63 µM (active)
same,Potency,[10],inactive
same,Potency,[2],inactive
same,Potency,[20],inactive
same,Potency,[11],25.2 µM (active)
same,Potency,[6],inactive
same,outcome,[7],inactive
same,outcome,[8],inactive
same,Potency,[9],inactive
CC[N+](CC)(CC)CCOc1ccc(/C=C/c2ccccc2)cc1,Potency,[19],15.5 µM (active)
same,Potency,[1],inactive
same,Potency,[12],23.7 µM (active)
same,Potency,[2],13.3 µM (active)
same,Potency,[20],3.47 µM (active)
same,Potency,[4],7.5 µM (active)
same,Potency,[11],3.47 µM (active)
same,Potency,[5],15 µM (active)
COCCOC(=O)C1=C(C)NC(C)=C(C(=O)OC/C=C/c2ccccc2)C1c1cccc([N+](=O)[O-])c1 (stereo not drawn),Potency,[2],inactive
same,Potency,[4],inactive
same,Potency,[11],19.5 µM (active)
same,outcome,[7],inactive
same,outcome,[8],inactive
O=C(O)[C@H](O)c1ccccc1,Potency,[18],inactive
same,Potency,[1],inactive
same,Potency,[12],inactive
same,Potency,[10],inactive
same,Potency,[2],inactive
same,Potency,[3],inactive
same,Potency,[20],inactive
same,Potency,[5],inactive
same,Potency,[6],inactive
same,outcome,[7],inactive
same,outcome,[8],inactive
same,Potency,[9],inactive
C[C@]12CC[C@@H]3c4ccc(O)cc4CC[C@H]3[C@@H]1CC[C@@H]2OC(=O)CCC1CCCC1,Potency,[10],inactive
same,Potency,[2],inactive
same,Potency,[4],inactive
same,Potency,[11],27.6 µM (active)
same,outcome,[7],inactive
same,outcome,[8],inactive
same,Potency,[9],inactive
O=C1Nc2ccc(Cl)cc2[C@@](C#CC2CC2)(C(F)(F)F)O1,Potency,[1],inactive
same,Potency,[4],inactive
same,Potency,[11],27.6 µM (active)
same,Potency,[5],inactive
same,outcome,[7],inactive
same,outcome,[8],inactive
same,Potency,[9],inactive
CC(C(O)c1ccc(O)cc1)N1CCC(Cc2ccccc2)CC1 (stereo not drawn),Potency,[18],inactive
same,Potency,[1],inactive
same,Potency,[12],inactive
same,Potency,[2],inactive
same,Potency,[3],inactive
same,Potency,[20],inactive
same,Potency,[5],inactive
same,outcome,[7],inactive
same,outcome,[8],inactive
same,Potency,[9],inactive
